This note sets out measurements from PubChem BioAssay (NCI).

About 83,000 compounds went through this panel and 20% of them were active in at least one assay; those are over-represented in the sample as a whole.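 Growth was measured after 48 h exposure to one concentration of compound in 96-well plates. Values under 10 count as active.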 A number with no mark means an inactive call. Calls of active or inactive are those of the source.

In this assay the test system is HOP-92 NSCLC. Nature of the assay: NCI-60 one-dose screen, 48 h (100 = growth as untreated, 0 = no growth, -100 = all killed). Conditions: 10 µM unless noted.
For `Oc1c(N=Nc2nn[nH]n2)ccc2ccccc12`, the growth was 77.1%.

As for `CCN1CCN(c2nc(NNC(=O)Cc3ccccc3)nc(N3CCN(C(c4ccccc4)c4ccccc4)CC3)n2)CC1`, the growth was 82.9%.

Consider `COc1cc(-c2nnc(-c3nc(-c4cc(OC)c(OC)c(OC)c4)n4ccccc34)o2)ccc1N`, for which the growth was 29.2%.

Consider `CCOc1cc(/C=C/C(=O)CC(=O)/C=C/c2ccc(OC(=O)CNCCN(CC)CC)c(OCC)c2)ccc1OC(=O)CNCCN(CC)CC`, for which the growth was -3.28% (active).

Turning to `Nc1ccc2c(c1Br)Cc1ccccc1-2`, the growth is 76%.

Turning to `CCOC(=O)C1=CCC(n2cc(C)c(=O)[nH]c2=O)O1` (centres undefined), the growth is 65%.

Regarding `CCCCCN(CCCCC)CCCNc1c2c(nc3ccc(Cl)cc13)CCCC2`, the growth was -6.23% (active).

With `COc1ccc(-c2nnc3c4[nH]cnc4ncn23)c(OC)c1`, the growth was 52.9%.

Regarding `O=C(Nc1nn2c(-c3cc(C(F)(F)F)cc(C(F)(F)F)c3)nnc2s1)C1CCCC1`, the growth is -24.2% (active).

As for `COc1ccc(N2CCN(CC(=O)N3CCN(c4nnc(-c5ccc(Cl)cc5)c(-c5ccc(Cl)cc5)n4)CC3)CC2)cc1`, the growth is 50.3%.

`O=C(O)c1ccc2cccnc2c1O`: the growth was -29.3% (active).

Consider `COC(=O)[C@H]1[C@H]2C[C@@H]3c4[nH]c5cc(OC)ccc5c4CCN3C[C@H]2C[C@@H](OC(=O)/C=C/c2cc(OC)c(OC)c(OC)c2)[C@@H]1OC`, for which the growth was 60.5%.

For `COc1ccc2nc(-c3ccc(Cl)cc3)cc(-c3nnc(SCC(=O)Nc4ccc(C(C)=O)cc4)n3-c3ccccc3)c2c1`, the growth was 111%.

For the molecule `COc1cc(/C=C/C(=O)C(C(=O)/C=C/c2ccc(OC(=O)CCNC34CC5CC(CC(C5)C3)C4)c(OC)c2)C(=O)CCNC23CC4CC(CC(C4)C2)C3)ccc1OC(=O)CCNC12CC3CC(CC(C3)C1)C2` (centres undefined), the growth is 44.6%.

For `N#Cc1ccccc1C#Cc1ccccc1C#Cc1ccc(OCCCCCCOc2ccc(C#Cc3ccccc3C#Cc3ccccc3C#N)cc2)cc1`, the growth was 91.6%.

As to `O=CNc1ccc2c(c1)Cc1cc([N+](=O)[O-])ccc1-2`, the growth is 42.4%.

As to `N#CC(C#N)C(C#N)C#N`, the growth is 102%.

In the case of `N/C(=N\c1nc2ccccc2s1)NC(=O)Nc1ccccc1Cl`, the growth is 139%.

As for `O=c1c2c(=NCCCN3CCCC3)cc3c(=O)n(CCCN4CCCC4)c(=O)c4c(NCCCN5CCCC5)cc(c(O)n1CCCN1CCCC1)c2c4-3`, the growth is 0.433% (active).

`C/C(=C\CCc1ccsc1)CC/C=C(\C)CCCN1CCSCC1`: the growth is 73.3%.

As for `COc1ccc(CC(=O)Nc2nn3c(-c4cc(C(F)(F)F)cc(C(F)(F)F)c4)nnc3s2)cc1`, the growth is 15.4%.

`CCCCCCCCCCNCCSS(=O)(=O)O`: the growth was 93.3%.

Regarding `O=C(Nc1ccccc1)c1cc(-n2cnc([N+](=O)[O-])c2)cc(-n2cnc([N+](=O)[O-])c2)n1`, the growth was 49.7%.

On to `O=C1/C(=C/c2ccc(F)cc2)Cc2ccccc21`, for which the growth is 80.4%.

For the molecule `CCN(CC)c1ccc(N=C2C=CC(=O)C=C2NC(C)=O)cc1`, the growth is 104%.

With `C[C@H](C(=O)N[C@@H](Cc1ccc(-c2ccccc2)cc1)C(=O)NC1CC(C)(C)N(C)C(C)(C)C1)c1ccc(-c2ccccc2)c(F)c1`, the growth is -75.5% (active).

For the molecule `CSc1nc2nc3c(nc2c(=O)n1C)C(=O)c1ccccc1C3=O`, the growth is -40% (active).

Turning to `O=C(C(=O)c1cc(Br)ccc1O)c1cc(Br)ccc1O`, the growth is 25.4%.

In the case of `O=C1CSC(c2ccccc2O)N1c1nnc(Cn2ccnc2)o1` (centres undefined), the growth is 69.1%.

In the case of `COc1cccc(N2CCN(CC(=O)N3CCN(c4nnc(-c5ccc(Cl)cc5)c(-c5ccc(Cl)cc5)n4)CC3)CC2)c1`, the growth is 11.9%.

For `NC(=O)NS(=O)(=O)c1ccc(N2N=C(C(F)(F)F)CC2c2cc(C(F)(F)F)cc(C(F)(F)F)c2)cc1` (centres undefined), the growth is 49.8%.

On to `CC(=O)N1N=C(c2ccc(C(F)(F)F)cc2)CC1c1ccc2c(c1)OCO2` (centres undefined), for which the growth was 77.5%.

Turning to `CCOc1cc(/C=C/C(=O)C(C(=O)/C=C/c2ccc(OC(=O)CNc3nnc(C)s3)c(OCC)c2)C(=O)CNc2nnc(C)s2)ccc1OC(=O)CNc1nnc(C)s1`, the growth is -25.6% (active).

In the case of `CC(C)N(Cc1ccccc1)c1c(S)ssc1=S`, the growth is -36.2% (active).

Take `Nc1ccccc1-c1ccn[nH]1`: the growth was 91.4%.

Consider `FC(F)(F)c1cc(-c2nnc3n2N=C(N2CCCC2)CS3)cc(C(F)(F)F)c1`, for which the growth is 37.4%.

As for `COc1c(O)cc2c(c1CC=C(C)C)OC(=O)c1c(cc(O)c(CC=C(C)C)c1O)O2`, the growth is 54.6%.

As for `Fc1ccc(-c2nn3c(-c4cc(C(F)(F)F)cc(C(F)(F)F)c4)nnc3s2)cc1`, the growth was -20.5% (active).

Take `COc1ccc2c(c1)c(CC(=O)[Se]C)c(C)n2C(=O)c1ccc(Cl)cc1`: the growth was -6.92% (active).
